In the library only some 0.71% were active in any assay of this set; here they are far more common.
PI4K2A block: blocks human PI4K2A kinase activity; purified PI4K2A, ADP-Glo luminescence, 1 h; active compounds read low; activity change, negative = inhibition, % at 76.9 µM; AID 1346378; hit rate 0.13% among 420,000; Q9BTU6; in the data active = activity change below about -50%; inconclusive = mostly about -30% to -49%;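 also: -100% = wells without enzyme as full effect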
Target sequence (Q9BTU6 whole entry, looked up): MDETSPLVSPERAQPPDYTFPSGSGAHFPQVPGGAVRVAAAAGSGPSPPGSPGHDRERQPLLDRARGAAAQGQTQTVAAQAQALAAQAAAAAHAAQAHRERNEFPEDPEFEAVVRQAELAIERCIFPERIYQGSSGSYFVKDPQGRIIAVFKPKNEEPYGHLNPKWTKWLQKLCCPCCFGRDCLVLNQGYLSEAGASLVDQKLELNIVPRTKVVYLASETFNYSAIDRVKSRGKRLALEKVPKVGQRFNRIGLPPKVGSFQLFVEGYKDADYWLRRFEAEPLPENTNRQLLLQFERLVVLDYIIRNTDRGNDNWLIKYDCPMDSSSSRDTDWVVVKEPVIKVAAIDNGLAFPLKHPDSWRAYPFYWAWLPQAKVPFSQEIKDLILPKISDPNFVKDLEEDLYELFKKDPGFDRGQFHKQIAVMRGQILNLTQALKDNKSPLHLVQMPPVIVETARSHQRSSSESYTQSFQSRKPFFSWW
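Compounds are screened against recombinant PI4K2A using PI as substrate and ATP, the latter dispensed at 300 microM. Reactions run one hour at ambient temperature before ADP-Glo detection; full inhibition defined by wells lacking enzyme.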
USP2a block: blocks human ubiquitin-specific protease USP2a; Potency, µM (top dose mostly 38.3 µM), for the others: at the highest dose activity change, negative = inhibition, usual class: inhibitors; USP2 core, Ub-CHOP2 coupled fluorogenic reporter, 485/531; O75604; hit rate 0.01% among 330,000;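 also: potency is read from the fitted curve at half-maximal effect; plate controls were DMSO wells for no effect and full inhibition by NEM control for full effect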
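Cell-free coupled assay: 10nM USP2 core preincubated 30min RT with compound in Tris-HCl pH 8.0/CaCl2/CHAPS buffer, then 25nM Ub-CHOP2 and 25nM reporter substrate; fluorescence (Ex 485/Em 531) read after 60min RT, normalized to NEM inhibition, concentration-response curves fitted.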
GALK inh: blocks human galactokinase activity | Purified GALK, Kinase-Glo residual ATP luminescence | AID 1868 | Potency, µM (highest dose often 57.5 µM), inactives show top-dose activity change, negative = inhibition, usual class: inhibitors | hit rate 0.007% among 270,000; also: potency is read from the fitted curve at half-maximal effect
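5 nM enzyme, 35 uM ATP, 100 uM galactose, 20 mM HEPES pH8.0, 5 mM MgCl2; 1 h RT; residual ATP by Kinase-Glo Plus luminescence, qHTS format.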
Coupling enz: counter-screen for Giardia aldolase inhibitors: coupling enzyme system; activity change, negative = inhibition, % at 58.2 µM, hits read low; hit rate 0.67% among 290,000; coupling enzyme system counterscreen, AmpLite Red fluorescence; in the data active = activity change below about -30%
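Fluorescence at 525 nm excitation and 598 nm emission measured inhibition of the coupled detection system without aldolase. Compounds (at 57.5 uM final) were preincubated 10 min at room temperature with coupling enzyme reagent before a 20 min substrate/AmpLite Red step.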
Eya2 phos inh: blocks the phosphatase activity of human Eya2; hit rate 0.006% among 330,000; Potency, µM (top dose mostly 76.9 µM), for inactives: top-dose activity, negative = inhibition, most hits filed as inhibitors; recombinant Eya2, OMFP fluorescence dephosphorylation (OMFP is methylfluorescein phosphate); also: potency is read from the fitted curve at half-maximal effect
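Eya2 protein (added as 0.2 uM solution) was preincubated with compound for 10 min at ambient temperature in 50 mM HEPES pH 7.5, 50 mM NaCl, 5 uM MgCl2, 0.05% BSA, 1 mM DTT. OMFP (added at 50 uM) then reacted 10 min; fluorescence read at 485/525 nm.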
USP1-UAF1 inh: inhibitors of human USP1/UAF1 deubiquitinase | recombinant USP1/UAF1, Ub-Rhodamine cleavage fluorescence | AID 743255 | O94782 | Potency, µM (titrated, usually from 57.1 µM), for the others: at the top dose activity change, negative = inhibition, hits mostly inhibitors | hit rate 0.23% among 390,000; also: potency is read from the fitted curve at half-maximal effect; nearly all actives have a fitted effect of over 60% in size
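Step one: compound is pinned into 1nM USP1/UAF1 in HEPES pH 7.8 buffer with TCEP. Step two: 15 min room-temperature incubation. Step three: Ub-Rho (150nM final) starts cleavage, tracked by fluorescence over six one-minute reads.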
Numbers without * were called inactive; ? = inconclusive; / = not tested or not shown; ! = repeats disagree; [ ] = dose if it differs, or a comment. Unless noted, calls follow the shape of the dose curve; as a rule, active = well fitted curve in the direction sought with a large enough effect; inconclusive = small, poorly fitted or top-dose-only effect, or another doubt; inactive = no such curve, though single readings can be large; an effect the other way counts as inactive or inconclusive. Unless noted, % is scaled to controls: 0 for no effect and ±100 for the full control effect.

SMILES	PI4K2A block	USP2a block	GALK inh	Coupling enz	Eya2 phos inh	USP1-UAF1 inh
CC(NC(=O)/C(C#N)=C/c1ccco1)c1ccccc1 (centres undefined)	-1	2%	0%	0	9%	-7%
O=C(C1CCCCC1)N1CCC(c2nc3c(nnn3Cc3ccccc3Cl)c(=O)[nH]2)CC1	-6	/	/	/	/	-19%
O=c1c(Cl)c(N2CCCCC2)cnn1-c1nc2ccccc2[nH]1	-25	-1%	11%	0	8%	0%
CCCCS(=O)(=O)Nc1ccc2cn[nH]c2c1	1	-11%	1%	-36*	-6%	-19%
CCCCc1cc(=O)oc2cc(OCC(=O)NC(Cc3c[nH]c4ccc(O)cc34)C(=O)O)ccc12 (centres undefined)	-68*	-2%	/	5	2%	19%
Cn1c(=O)cc(Nc2ccccc2)[nH]c1=O	-2	4%	-10%	-5	0%	-16%
C#CC(C)OC(=O)c1nnc2c3ccccc3n(COC)c2n1 (centres undefined)	/	/	/	0	/	/
CN1CCN(N)CC1	-4	/	/	/	/	/
CC(=O)N1CC=C2C(C#N)=C(N)C(C#N)(C#N)C(CCc3ccccc3)C2C1 (centres undefined)	?	2%	-3%	-2	-16%	-22%
O=C1/C(=C\c2ccncc2)CCc2ccccc21	?	1%	/	/	5%	-32%
N#C/C(=C\c1coc2ccc(O)cc2c1=O)C(=O)Nc1nc2ccccc2s1	-8	30%	?	5	?	25µM*
Cc1ccc(C2NC(=O)NC3=C2CCc2ccccc23)cc1 (centres undefined)	-8	2%	-1%	-40*	1%	-15%
c1ccc2[nH]c3cc4ncnc4cc3nc2c1	-12	?	/	-43*	22%	?
O=C1C(=Cc2ccc(F)cc2)CCc2ccccc21	-73*	/	/	/	/	/
O=[N+]([O-])c1cc(-c2ncccn2)c([N+](=O)[O-])s1	-1	-1%	/	-84*	-10%	?
O=C(O)[C@H](O)[C@@H](O)[C@H](O[C@@H]1O[C@H](CO)[C@H](O)[C@H](O)[C@H]1O)[C@H](O)CO	-4	/	/	/	/	/
C=CCNC(=O)N1CCc2nc(CCCC)c3c(c2C1)CO[C@@H](C)C3	/	/	/	0	/	/
O=C(NC1(O)C(=O)c2ccccc2C1=O)c1c(Cl)cccc1Cl	?	-12%	?	-17	0%	28µM*
CC(C)OC(=O)C[C@H](NC(=O)OC(C)(C)C)c1ccccc1	/	/	/	2	/	/
Cc1cccc2c3c(ccc12)C1=C(C(=O)C3=O)[C@@H](C)CO1	/	/	/	-42*	/	/
C/C(Cn1nnc([N+](=O)[O-])n1)=N\NC(=O)c1ccccc1Cl	-6	2%	1%	-40*	4%	-5%
CCN1C(=O)[C@H]2[C@H]3[C@H](O)[C@H](O)C/C(=N/O[C@@H](C)c4cn([C@H]5COC[C@H]5O)nn4)[C@@H]3CC[C@@H]2C1=O	/	/	/	-1	/	/
Cc1ccc(C)c2[nH]c(=O)c(CN(Cc3nnnn3C3CCCCC3)CC3CCCO3)cc12 (centres undefined)	12	-2%	-3%	-37*	29%	-19%
CCCN1C(=O)S/C(=C\c2ccc(N3CCOCC3)o2)C1=O	-12	0%	8%	-50*	-6%	25µM*
Cc1cccc(NC(=O)c2ccc(OC3CSC3)cc2)c1	-50*	2%	6%	-2	8%	-27%
SMILES	PI4K2A block	USP2a block	GALK inh	Coupling enz	Eya2 phos inh	USP1-UAF1 inh
COc1cc(/C=C/[N+](=O)[O-])ccc1OCc1cccc(C(=O)O)c1	-51*	?	-3%	7	7%	-6%
C/C(Cn1nnc([N+](=O)[O-])n1)=N\NC(=O)c1ccncc1	1	3%	-2%	-40*	13%	-8%
COC(=O)C1(C(=O)OC)CC2=C[C@H](CC2=O)Cc2ccccc2[C@@H]1C[N+](=O)[O-]	/	/	/	2	/	/
COc1ccc(CNC2CCC23CCC(C)CC3)cc1OC (centres undefined)	0	/	/	/	/	/
CCCc1ncc(C(=O)O)s1	0	/	/	/	/	/
N#Cc1ccc(NC(=O)c2nc(-c3ccccc3)n(-c3ccccc3)n2)cc1	-19	3%	2%	-38*	-1%	-19%
CCOc1ccccc1N1CCN(C(=O)c2cc(-c3cc(OC)ccc3OC)nc3ccccc23)CC1	-2	-10%	-2%	/	-17%	16µM*
COc1ccc2c(c1)C(=O)N(c1ccc(C)cc1C)C(=O)C2	-5	7%	/	0	6%	?
C#CCOCCOCCOCCNc1nc(N2CCN(C(=O)CCCCCCCCCCNC(=O)[C@H](CCCN=C(N)N)n3cc(C[C@@H](C)CC)nn3)CC2)nc(N2CCN(C(=O)CCCCCCCCCCNC(=O)[C@@H]([C@H](C)CC)n3cc(CCCCCN)nn3)CC2)n1	/	10µM*	/	/	?	/
CC(C)=NOCc1ccc(-c2cn([C@@H]3COC[C@@H]3O)nn2)cc1	/	/	/	-5	/	/
CN(C)c1oc(-c2ccccc2[N+](=O)[O-])nc1C#N	-10	2%	7%	-30*	7%	-18%
CC(C)(C)C(=O)c1sc2nc(-c3cccs3)cc(C(F)(F)F)c2c1N	0	-1%	-1%	0	26%	1.3µM*
Cc1noc(C)c1-c1ccc2ncnc(NCc3ccc(Br)cc3)c2c1	/	/	/	0	/	/
Cn1c(COc2ccccc2)nnc1SCCSc1nnc(COc2ccccc2)n1C	2	2%	-4%	2	13%	-7%
Cn1c(/C=C/c2ccccc2)nc2ccccc21	-66*	-1%	24%	-10	0%	-20%
COc1cc(SC)ccc1C(=O)Nc1nc2ccccc2[nH]1	-74*	1%	25%	0	7%	-27%
O=C(Nc1ccc2c(c1)OCO2)N1CCCc2ccccc21	4	3%	4%	0	10%	-6%
CCCCC[C@]12Cc3ccccc3C(O1)c1c(cc(C)oc1=O)O2	/	1%[7.66 µM]	/	0	-7%[15.4 µM]	/
COc1cc(S(=O)(=O)Nc2ccc(C)cc2)ccc1N=Cc1c(C)c(C#N)c(=O)n(C)c1O	2	1%	7%	-5	2%	?

Compound activity deposited in PubChem by National Center for Advancing Translational Sciences (NCATS).
